# Measured values reported in publication PMC7862700, “An all-to-all approach to the identification of sequence-specific readers for epigenetic DNA modifications on cytosine”.
# What was measured:
# Experiment in all cases: DAPPL (digital affinity profiling via proximity ligation, sequencing); 10 mM Tris-HCl pH 7.5, 50 mM NaCl, 1 mM DTT, 4% glycerol, room temperature, 30 min; GST-TFs on glutathione beads, 16-mer random dsDNA library, 0.1% formaldehyde crosslink after washing; high values mean tight binding
# Settings in all cases: protein: recombinant; tags: N-terminal GST; dsDNA, one strand shown
# FLI1 = target: T1, FLI1 (Homo sapiens, UniProt Q01543 1-452)
# T1 sequence: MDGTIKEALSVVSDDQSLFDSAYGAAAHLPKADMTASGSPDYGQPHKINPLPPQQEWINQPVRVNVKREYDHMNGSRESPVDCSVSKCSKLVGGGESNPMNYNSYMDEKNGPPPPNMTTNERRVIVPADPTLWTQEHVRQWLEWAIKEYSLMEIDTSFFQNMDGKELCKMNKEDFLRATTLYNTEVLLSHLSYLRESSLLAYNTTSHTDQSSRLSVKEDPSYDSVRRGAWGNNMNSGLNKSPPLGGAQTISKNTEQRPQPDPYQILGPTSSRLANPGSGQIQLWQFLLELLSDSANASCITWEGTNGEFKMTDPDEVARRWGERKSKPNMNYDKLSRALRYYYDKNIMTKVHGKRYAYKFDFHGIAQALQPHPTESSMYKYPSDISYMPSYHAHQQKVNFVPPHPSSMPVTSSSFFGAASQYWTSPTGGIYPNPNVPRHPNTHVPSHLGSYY
# Method in brief: (§1)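 After expression in yeast as GST fusions, human transcription factors were bound to glutathione beads, DNA-barcoded and mixed with a tag-only sample. The pools were incubated with 200 nmole of a 16-mer random double-stranded DNA library in Tris/NaCl/DTT/glycerol buffer (30 min, room temperature), washed and crosslinked with 0.1% formaldehyde. Proximity ligation with BsaI/T4 ligase ran for 1 h at 37 °C, before PCR amplification and sequencing on an Illumina NextSeq500. Binding signal is a hexamer's read frequency for a factor divided by its frequency for the tag-only sample.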
# ELK1 = target: T2, ELK1 (Homo sapiens, UniProt P19419 1-428)
# T2 sequence: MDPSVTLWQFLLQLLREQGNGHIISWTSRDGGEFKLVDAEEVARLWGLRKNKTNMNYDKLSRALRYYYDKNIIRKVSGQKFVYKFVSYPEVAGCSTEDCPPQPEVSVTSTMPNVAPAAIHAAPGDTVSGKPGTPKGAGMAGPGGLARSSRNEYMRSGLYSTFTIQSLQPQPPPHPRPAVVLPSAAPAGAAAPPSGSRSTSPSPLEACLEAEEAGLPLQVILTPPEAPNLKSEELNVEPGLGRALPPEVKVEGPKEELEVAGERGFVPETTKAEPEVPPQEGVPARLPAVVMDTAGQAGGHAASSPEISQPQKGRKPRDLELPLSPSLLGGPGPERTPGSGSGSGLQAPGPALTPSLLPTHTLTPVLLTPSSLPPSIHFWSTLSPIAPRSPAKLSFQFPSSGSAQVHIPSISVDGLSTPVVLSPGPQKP
# Method in brief: as §1
# GABPA = target: T3, GABPA (Homo sapiens, UniProt Q06546 1-454)
# T3 sequence: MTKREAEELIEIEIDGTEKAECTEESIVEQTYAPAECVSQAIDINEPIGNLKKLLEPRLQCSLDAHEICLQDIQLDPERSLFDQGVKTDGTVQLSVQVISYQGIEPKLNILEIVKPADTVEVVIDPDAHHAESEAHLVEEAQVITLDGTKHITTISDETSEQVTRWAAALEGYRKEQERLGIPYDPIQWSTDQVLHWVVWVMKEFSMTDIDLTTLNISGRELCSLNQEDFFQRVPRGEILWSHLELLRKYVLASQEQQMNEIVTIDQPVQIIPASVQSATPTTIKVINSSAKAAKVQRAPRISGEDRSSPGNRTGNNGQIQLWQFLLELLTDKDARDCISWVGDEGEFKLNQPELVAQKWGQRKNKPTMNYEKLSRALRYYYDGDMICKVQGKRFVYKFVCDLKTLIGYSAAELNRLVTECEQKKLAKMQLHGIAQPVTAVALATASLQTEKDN
# Method in brief: as §1
# ERG = target: T4, ERG (Homo sapiens, UniProt P11308 1-479)
# T4 sequence: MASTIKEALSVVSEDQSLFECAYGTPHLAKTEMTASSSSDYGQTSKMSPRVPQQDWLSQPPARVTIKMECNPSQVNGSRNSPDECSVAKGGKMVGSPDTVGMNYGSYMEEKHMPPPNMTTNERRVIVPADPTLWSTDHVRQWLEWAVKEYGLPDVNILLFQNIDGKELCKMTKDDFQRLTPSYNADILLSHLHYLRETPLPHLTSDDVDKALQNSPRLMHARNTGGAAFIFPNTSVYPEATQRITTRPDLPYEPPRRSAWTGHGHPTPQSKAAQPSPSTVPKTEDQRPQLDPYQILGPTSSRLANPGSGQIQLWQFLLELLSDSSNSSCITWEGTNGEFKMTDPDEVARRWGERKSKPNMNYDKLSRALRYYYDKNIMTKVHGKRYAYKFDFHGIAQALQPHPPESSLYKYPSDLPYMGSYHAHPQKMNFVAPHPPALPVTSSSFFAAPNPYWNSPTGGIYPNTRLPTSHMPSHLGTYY
# Method in brief: as §1
# ELF1 = ELF1 (Homo sapiens, UniProt P32519 1-619)
# Method in brief: as §1
# EHF = target: T5, EHF (Homo sapiens, UniProt Q9NZC4 1-300)
# T5 sequence: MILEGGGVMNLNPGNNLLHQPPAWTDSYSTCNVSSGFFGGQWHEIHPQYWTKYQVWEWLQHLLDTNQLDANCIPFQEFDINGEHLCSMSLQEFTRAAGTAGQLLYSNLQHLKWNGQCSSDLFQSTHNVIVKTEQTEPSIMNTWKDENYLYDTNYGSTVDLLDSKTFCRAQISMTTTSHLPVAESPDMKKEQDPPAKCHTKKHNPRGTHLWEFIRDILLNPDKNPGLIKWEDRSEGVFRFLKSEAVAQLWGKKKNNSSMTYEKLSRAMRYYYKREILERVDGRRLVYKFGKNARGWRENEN
# Method in brief: as §1
# SPI1 = SPI1 (Homo sapiens, UniProt P17947 1-270)
# Method in brief: as §1
# ELK3 = target: T6, ELK3 (Homo sapiens, UniProt P41970 1-407)
# T6 sequence: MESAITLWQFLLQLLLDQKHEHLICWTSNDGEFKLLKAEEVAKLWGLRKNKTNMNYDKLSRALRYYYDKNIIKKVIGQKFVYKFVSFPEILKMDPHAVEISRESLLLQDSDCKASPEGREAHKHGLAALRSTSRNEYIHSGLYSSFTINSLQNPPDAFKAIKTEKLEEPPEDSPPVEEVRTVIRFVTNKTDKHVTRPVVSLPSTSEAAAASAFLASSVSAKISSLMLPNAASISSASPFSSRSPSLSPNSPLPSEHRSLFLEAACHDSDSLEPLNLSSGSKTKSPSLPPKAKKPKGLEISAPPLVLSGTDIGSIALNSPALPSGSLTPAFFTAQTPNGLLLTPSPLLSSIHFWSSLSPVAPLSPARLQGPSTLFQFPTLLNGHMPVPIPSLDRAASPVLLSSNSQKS
# Method in brief: as §1
# ELF1, sequence (P32519 whole entry): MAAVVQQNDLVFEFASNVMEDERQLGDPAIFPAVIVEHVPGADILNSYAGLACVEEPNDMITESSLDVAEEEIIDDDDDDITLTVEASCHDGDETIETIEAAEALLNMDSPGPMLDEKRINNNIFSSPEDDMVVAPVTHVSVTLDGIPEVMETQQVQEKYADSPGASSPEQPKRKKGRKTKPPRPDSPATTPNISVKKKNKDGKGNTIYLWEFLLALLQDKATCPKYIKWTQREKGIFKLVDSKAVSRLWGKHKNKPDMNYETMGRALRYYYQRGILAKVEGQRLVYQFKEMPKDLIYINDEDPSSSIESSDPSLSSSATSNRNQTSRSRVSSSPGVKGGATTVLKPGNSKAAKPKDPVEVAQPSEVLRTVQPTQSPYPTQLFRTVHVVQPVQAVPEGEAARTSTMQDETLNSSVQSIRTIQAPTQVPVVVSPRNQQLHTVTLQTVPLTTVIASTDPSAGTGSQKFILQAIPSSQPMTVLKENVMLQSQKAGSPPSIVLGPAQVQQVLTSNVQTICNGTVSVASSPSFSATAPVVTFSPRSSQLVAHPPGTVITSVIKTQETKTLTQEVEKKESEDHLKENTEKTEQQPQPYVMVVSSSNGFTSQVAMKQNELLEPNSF
sequence,measurement,setting,value
CGCTAG,binding signal,FLI1,"1.07 fold enrichment (6-mer frequency, TF over GST control)"
same,binding signal,ELK1,"1.06 fold enrichment (6-mer frequency, TF over GST control)"
same,binding signal,GABPA,"1.09 fold enrichment (6-mer frequency, TF over GST control)"
same,binding signal,ERG,"1.03 fold enrichment (6-mer frequency, TF over GST control)"
same,binding signal,ELF1,"1.04 fold enrichment (6-mer frequency, TF over GST control)"
same,binding signal,EHF,"1.12 fold enrichment (6-mer frequency, TF over GST control)"
same,binding signal,SPI1,"1.09 fold enrichment (6-mer frequency, TF over GST control)"
same,binding signal,ELK3,"1.3 fold enrichment (6-mer frequency, TF over GST control)"
